# Results filed as inconclusive are left out. Active and inactive are the calls of the source. The calls were made as follows: active = hit-call score of the fitted dose curve at least 0.9, where 1 is the maximum; inconclusive = response in the unintended direction; inactive = score below 0.9.
# Legend:
# [1] = biological target: human Phosphodiesterase 5 (PDE5), PDE5A (gene 8654) (UniProt O76074); experiment: NVS_ENZ_hPDE5: NovaScreen (NVS) Enzymatic Assay for human Phosphodiesterase 5 (PDE5) (AID 2283194)
# Summary of the method: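 Recombinant human PDE5 with specific substrate, read 1 h after dosing by fluorescence with electrophoretic mobility-shift separation of substrate and product. Initial single-concentration duplicate screen at 25 uM, actives followed in concentration series; loss of activity versus DMSO.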
# [2] = biological target: human Matrix Metalloproteinase-3 (MMP3), MMP3 (gene 4314) (UniProt P08254); experiment: NVS_ENZ_hMMP3: NovaScreen (NVS) Enzymatic Assay for human Matrix Metalloproteinase-3 (MMP3) (AID 2283185)
# Summary of the method: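 Cell-free recombinant human MMP3 activity, fluorescence intensity read 1 h after dosing. Primary screen duplicate at 25 uM, actives retested in concentration series; loss of signal vs DMSO baseline.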
# [3] = biological target: Tyrosine-protein phosphatase non-receptor type 11 (Homo sapiens) (UniProt Q06124); experiment: NVS_ENZ_hPTPN11: NovaScreen (NVS) Enzymatic Assay for human Protein Tyrosine Phosphatase Non-receptor Type 11 (PTPN11) (AID 2283202)
# Chain of Tyrosine-protein phosphatase non-receptor type 11 (Homo sapiens) (Q06124 whole entry, looked up): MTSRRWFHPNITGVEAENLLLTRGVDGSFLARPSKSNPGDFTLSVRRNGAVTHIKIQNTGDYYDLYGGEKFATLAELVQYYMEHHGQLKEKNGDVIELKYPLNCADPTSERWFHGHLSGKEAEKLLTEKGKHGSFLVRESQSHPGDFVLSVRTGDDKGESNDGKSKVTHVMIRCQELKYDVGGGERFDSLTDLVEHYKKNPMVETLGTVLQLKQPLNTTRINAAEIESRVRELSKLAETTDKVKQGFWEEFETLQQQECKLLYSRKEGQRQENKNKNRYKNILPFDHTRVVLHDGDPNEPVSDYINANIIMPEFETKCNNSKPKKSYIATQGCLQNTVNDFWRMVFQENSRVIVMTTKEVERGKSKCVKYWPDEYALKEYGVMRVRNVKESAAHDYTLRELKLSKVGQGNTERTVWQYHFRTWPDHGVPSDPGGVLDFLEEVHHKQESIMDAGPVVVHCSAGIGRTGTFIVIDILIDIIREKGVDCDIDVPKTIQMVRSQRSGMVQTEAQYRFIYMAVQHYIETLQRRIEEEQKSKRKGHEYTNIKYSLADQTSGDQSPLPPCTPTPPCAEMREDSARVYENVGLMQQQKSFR
# Summary of the method: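 Recombinant human PTPN11 activity on a fluorescent substrate, with substrate/product separated by electrophoretic mobility shift; read 0.5 h after dosing, loss of signal vs DMSO. Duplicate 25 uM screen, then concentration-response up to 50 uM.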
# [4] = biological target: human Phosphodiesterase 10 (PDE10), PDE10A (gene 10846) (UniProt Q9Y233); experiment: NVS_ENZ_hPDE10: NovaScreen (NVS) Enzymatic Assay for human Phosphodiesterase 10 (PDE10) (AID 2283195)
# Chain of human Phosphodiesterase 10 (PDE10), PDE10A (gene 10846) (Q9Y233 whole entry, looked up): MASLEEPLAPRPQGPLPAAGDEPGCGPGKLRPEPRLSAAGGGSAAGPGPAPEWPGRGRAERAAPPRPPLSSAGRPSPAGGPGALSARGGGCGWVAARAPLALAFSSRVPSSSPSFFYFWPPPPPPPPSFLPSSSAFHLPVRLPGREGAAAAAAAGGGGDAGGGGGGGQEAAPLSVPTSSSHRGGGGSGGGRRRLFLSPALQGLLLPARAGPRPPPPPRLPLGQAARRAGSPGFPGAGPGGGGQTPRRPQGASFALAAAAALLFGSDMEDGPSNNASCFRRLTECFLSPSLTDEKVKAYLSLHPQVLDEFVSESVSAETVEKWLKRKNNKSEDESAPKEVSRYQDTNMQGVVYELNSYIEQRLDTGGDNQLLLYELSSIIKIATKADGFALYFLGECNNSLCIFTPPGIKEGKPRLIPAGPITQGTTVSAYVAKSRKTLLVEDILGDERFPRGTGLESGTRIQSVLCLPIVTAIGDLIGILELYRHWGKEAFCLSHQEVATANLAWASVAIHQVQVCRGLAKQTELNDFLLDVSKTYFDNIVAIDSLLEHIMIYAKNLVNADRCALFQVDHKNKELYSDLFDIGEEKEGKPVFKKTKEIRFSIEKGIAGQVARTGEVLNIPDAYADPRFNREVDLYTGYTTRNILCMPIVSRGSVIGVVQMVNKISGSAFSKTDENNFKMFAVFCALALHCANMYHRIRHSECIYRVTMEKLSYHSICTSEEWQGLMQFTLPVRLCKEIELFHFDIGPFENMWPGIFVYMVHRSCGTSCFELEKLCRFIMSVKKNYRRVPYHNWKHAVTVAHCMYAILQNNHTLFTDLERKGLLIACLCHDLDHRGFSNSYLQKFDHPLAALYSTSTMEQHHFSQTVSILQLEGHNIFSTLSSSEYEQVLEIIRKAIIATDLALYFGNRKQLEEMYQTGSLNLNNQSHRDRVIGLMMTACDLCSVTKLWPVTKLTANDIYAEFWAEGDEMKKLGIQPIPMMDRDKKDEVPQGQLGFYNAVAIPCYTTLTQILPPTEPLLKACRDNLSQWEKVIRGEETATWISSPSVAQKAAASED
# Summary of the method: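 PDE10A, cell-free; 1 h incubation; fluorescence intensity + electrophoretic mobility shift separating substrate/product; DMSO = baseline; 25 uM duplicate primary, CRC up to 50 uM.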
# [5] = biological target: human Matrix Metalloproteinase-1 (MMP1), MMP1 (gene 4312) (UniProt P03956); experiment: NVS_ENZ_hMMP1: NovaScreen (NVS) Enzymatic Assay for human Matrix Metalloproteinase-1 (MMP1) (AID 2283181)
# Summary of the method: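 Human MMP1 enzyme activity measured by fluorescence 1 h after dosing, cell-free, with a specific substrate. Screened in duplicate at 25 uM; hits (e.g. 30% inhibition) run in concentration-response up to 50 uM; loss of signal versus DMSO.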
# [6] = biological target: human Matrix Metalloproteinase-9 (MMP9), MMP9 (gene 4318) (UniProt P14780); experiment: NVS_ENZ_hMMP9: NovaScreen (NVS) Enzymatic Assay for human Matrix Metalloproteinase-9 (MMP9) (AID 2283190);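 also: cell-free recombinant MMP9 protease activity read by fluorescent substrate signal; active means inhibition seen as loss of fluorescence signal versus DMSO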
# Chain of human Matrix Metalloproteinase-9 (MMP9), MMP9 (gene 4318) (P14780 whole entry, looked up): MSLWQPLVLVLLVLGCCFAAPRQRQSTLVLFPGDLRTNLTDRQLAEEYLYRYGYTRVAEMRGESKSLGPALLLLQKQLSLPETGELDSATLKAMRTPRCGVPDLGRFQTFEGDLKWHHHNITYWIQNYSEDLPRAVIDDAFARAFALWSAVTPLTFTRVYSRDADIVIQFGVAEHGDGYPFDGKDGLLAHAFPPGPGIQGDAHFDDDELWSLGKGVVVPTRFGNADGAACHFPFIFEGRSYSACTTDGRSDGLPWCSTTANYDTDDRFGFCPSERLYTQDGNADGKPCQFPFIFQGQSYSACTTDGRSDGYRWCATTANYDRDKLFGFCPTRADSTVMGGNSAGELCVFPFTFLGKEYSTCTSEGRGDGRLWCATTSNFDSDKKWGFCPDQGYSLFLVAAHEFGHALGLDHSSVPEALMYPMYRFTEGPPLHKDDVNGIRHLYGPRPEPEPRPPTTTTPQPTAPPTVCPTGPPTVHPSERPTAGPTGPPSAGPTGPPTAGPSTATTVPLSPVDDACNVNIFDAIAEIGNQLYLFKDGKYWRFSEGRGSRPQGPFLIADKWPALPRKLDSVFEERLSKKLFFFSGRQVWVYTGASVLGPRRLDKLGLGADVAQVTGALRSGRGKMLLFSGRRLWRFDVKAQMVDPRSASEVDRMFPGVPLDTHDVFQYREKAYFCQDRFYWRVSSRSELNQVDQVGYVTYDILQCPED
# Summary of the method: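 Screening concentration 25 uM, duplicate wells, then dose series for confirmation. Cell-free enzymatic reaction measured by fluorescence intensity 1 h post-dosing; decreased signal versus DMSO taken as activity.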
# [7] = biological target: human Matrix Metalloproteinase-2 (MMP2), MMP2 (gene 4313) (UniProt P08253); experiment: NVS_ENZ_hMMP2: NovaScreen (NVS) Enzymatic Assay for human Matrix Metalloproteinase-2 (MMP2) (AID 2283184)
# Chain of human Matrix Metalloproteinase-2 (MMP2), MMP2 (gene 4313) (P08253 whole entry, looked up): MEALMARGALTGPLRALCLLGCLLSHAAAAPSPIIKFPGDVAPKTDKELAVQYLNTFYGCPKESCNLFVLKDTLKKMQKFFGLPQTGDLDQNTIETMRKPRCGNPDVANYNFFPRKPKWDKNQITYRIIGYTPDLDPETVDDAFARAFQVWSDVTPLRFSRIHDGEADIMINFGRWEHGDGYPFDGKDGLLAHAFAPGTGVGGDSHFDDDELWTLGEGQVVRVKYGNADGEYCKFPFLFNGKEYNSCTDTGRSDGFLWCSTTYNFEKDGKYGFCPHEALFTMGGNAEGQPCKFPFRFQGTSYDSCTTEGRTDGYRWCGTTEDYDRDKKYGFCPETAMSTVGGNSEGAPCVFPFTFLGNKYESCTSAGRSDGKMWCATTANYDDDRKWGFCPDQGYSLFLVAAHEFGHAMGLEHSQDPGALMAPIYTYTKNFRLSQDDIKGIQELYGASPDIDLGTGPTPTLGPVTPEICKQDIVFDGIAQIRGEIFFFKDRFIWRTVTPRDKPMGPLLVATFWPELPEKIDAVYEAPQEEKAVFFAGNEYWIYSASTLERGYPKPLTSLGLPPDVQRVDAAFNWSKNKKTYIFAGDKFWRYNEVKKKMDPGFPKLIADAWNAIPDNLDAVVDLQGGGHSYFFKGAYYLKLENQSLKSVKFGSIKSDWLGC
# Summary of the method: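 Cell-free recombinant MMP2 activity with a fluorescent substrate, read 1 h after dosing. Primary screen in duplicate at 25 uM; actives then run in concentration series; loss of signal fitted versus DMSO.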
# [8] = biological target: human Phosphoinositide 3-kinase alpha (PI3Ka), PIK3CA (gene 5290) (UniProt P42336); experiment: NVS_ENZ_hPI3Ka: NovaScreen (NVS) Enzymatic Assay for human Phosphoinositide 3-kinase alpha (PI3Ka) (AID 2283196)
# Chain of human Phosphoinositide 3-kinase alpha (PI3Ka), PIK3CA (gene 5290) (P42336 whole entry, looked up): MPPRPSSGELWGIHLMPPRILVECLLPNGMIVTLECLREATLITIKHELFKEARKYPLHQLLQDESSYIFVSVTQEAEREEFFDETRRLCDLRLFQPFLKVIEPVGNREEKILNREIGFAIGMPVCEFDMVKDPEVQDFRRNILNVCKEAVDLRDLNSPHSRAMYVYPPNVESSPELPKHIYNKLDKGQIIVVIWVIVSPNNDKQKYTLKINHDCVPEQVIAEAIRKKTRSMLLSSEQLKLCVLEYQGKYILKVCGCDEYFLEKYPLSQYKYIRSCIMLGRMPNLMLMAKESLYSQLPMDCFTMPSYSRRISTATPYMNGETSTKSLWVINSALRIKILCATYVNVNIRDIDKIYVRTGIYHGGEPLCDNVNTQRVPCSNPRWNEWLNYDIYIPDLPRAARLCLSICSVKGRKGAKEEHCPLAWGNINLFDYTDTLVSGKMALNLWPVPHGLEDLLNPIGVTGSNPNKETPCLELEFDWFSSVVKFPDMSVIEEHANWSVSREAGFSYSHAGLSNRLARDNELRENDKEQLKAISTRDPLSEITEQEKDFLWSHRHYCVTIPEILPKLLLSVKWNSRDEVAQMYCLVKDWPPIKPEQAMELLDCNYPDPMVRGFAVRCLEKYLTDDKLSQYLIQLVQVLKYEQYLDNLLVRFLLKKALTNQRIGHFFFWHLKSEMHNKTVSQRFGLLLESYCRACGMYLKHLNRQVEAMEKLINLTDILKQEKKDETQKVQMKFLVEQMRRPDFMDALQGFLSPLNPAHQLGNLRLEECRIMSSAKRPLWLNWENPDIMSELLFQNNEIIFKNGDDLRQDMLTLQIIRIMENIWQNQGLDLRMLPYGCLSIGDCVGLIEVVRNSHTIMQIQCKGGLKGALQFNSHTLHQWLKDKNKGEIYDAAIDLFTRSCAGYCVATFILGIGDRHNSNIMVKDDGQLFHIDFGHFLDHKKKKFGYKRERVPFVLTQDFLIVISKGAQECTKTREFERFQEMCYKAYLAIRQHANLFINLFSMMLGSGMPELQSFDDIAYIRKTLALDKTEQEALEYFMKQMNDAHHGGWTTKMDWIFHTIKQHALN
# Summary of the method: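 Duplicate single-point screen (25 uM), then singleton dose-response (max 50 uM) for compounds meeting the threshold. Cell-free kinase reaction, 1 h; fluorescent mobility-shift readout.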
# [9] = biological target: Mitogen-activated protein kinase 3 (Homo sapiens) (UniProt P27361); experiment: NVS_ENZ_hMAPK3: NovaScreen (NVS) Enzymatic Assay for human Mitogen-Activated Protein Kinase 3 (MAPK 3) (AID 2283177)
# Summary of the method: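 Cell-free enzymatic assay with recombinant protein and specific substrate; fluorescence and electrophoretic mobility shift read-out 1 h after dosing. Primary screen duplicate at 25 uM; actives then run in concentration-response up to 50 uM, loss of signal versus DMSO.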
# [10] = biological target: human MET Proto-Oncogene, Receptor Tyrosine Kinase (MET), MET (gene 4233) (UniProt P08581); experiment: NVS_ENZ_hMet: NovaScreen (NVS) Enzymatic Assay for human MET Proto-Oncogene, Receptor Tyrosine Kinase (MET) (AID 2283180)
# Summary of the method: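 Cell-free MET kinase assay using recombinant protein and fluorescent substrate, with mobility-shift separation; read 1 h after dosing. Primary duplicate at 25 uM; actives in singleton concentration-response to 50 uM maximum. Signal loss versus DMSO.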
# [11] = biological target: human p21 Activated Kinase 4 (PAK4), PAK4 (gene 10298) (UniProt O96013); experiment: NVS_ENZ_hPAK4: NovaScreen (NVS) Enzymatic Assay for human p21 Activated Kinase 4 (PAK4) (AID 2283189)
# Summary of the method: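 Cell-free recombinant human PAK4 activity assay; fluorescent substrate and product separated by electrophoretic mobility shift, read 1 h after dosing. Initially tested in duplicate at 25 uM, relative to DMSO baseline.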
# PPP2CA (gene 5515) = PPP2CA (gene 5515) (UniProt P67775); experiment: NVS_ENZ_hPPP2CA: NovaScreen (NVS) Enzymatic Assay for human Protein Phosphatase 2 Aatalytic subunit Alpha (PPP2CA) (AID 2283199)
# Chain of PPP2CA (gene 5515) (P67775 whole entry, looked up): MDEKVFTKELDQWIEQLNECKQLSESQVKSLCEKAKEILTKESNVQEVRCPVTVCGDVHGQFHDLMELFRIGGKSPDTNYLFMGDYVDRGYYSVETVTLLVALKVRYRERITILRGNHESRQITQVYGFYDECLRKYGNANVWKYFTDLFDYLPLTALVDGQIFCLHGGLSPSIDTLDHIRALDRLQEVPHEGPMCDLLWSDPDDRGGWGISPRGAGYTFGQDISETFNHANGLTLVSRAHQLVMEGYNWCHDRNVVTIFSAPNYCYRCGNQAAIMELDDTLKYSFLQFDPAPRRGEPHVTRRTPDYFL
# Summary of the method: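 Recombinant human PPP2CA with fluorescent substrate; product separated from substrate by electrophoretic mobility shift, read 1.33 h after dosing. Duplicate single-point at 25 uM, then singleton concentration-response up to 50 uM; loss of signal versus DMSO.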
# [12] = biological target: Serine/threonine-protein phosphatase PP1-alpha catalytic subunit (Homo sapiens) (UniProt P62136); experiment: NVS_ENZ_hPPP1CA: NovaScreen (NVS) Enzymatic Assay for human Protein Phosphatase 1 Aatalytic subunit Alpha (PPP1CA) (AID 2283200)
# Chain of Serine/threonine-protein phosphatase PP1-alpha catalytic subunit (Homo sapiens) (P62136 whole entry, looked up): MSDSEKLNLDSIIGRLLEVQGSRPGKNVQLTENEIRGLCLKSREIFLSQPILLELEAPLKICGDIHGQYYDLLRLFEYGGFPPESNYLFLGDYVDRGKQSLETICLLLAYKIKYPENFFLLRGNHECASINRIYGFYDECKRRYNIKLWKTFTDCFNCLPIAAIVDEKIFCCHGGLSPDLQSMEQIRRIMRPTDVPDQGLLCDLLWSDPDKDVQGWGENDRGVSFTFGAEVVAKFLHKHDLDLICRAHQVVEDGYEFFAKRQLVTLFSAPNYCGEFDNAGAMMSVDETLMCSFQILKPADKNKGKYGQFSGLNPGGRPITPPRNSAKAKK
# Summary of the method: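 Recombinant enzyme activity read by fluorescence with electrophoretic mobility shift separating substrate from product, 1.33 h after dosing; loss of signal vs DMSO baseline. Primary screen in duplicate at 25 uM; actives retested in concentration-response up to 50 uM.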
# [13] = biological target: human Matrix Metalloproteinase-7 (MMP7), MMP7 (gene 4316) (UniProt P09237); experiment: NVS_ENZ_hMMP7: NovaScreen (NVS) Enzymatic Assay for human Matrix Metalloproteinase-7 (MMP7) (AID 2283183)
# Chain of human Matrix Metalloproteinase-7 (MMP7), MMP7 (gene 4316) (P09237 whole entry, looked up): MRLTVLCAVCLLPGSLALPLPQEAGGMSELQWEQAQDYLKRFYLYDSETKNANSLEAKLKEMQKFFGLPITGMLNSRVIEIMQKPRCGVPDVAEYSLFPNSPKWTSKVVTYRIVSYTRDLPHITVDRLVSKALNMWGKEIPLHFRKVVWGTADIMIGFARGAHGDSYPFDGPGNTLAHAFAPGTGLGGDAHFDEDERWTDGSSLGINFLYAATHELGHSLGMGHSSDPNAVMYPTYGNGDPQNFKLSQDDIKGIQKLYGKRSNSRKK
# Summary of the method: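 Cell-free fluorescence enzymatic assay read 1 h after compound addition, activity loss analyzed against DMSO. Primary duplicate testing at 25 uM; compounds meeting threshold rerun in singleton concentration-response up to 50 uM.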
# [14] = biological target: human Protein Tyrosine Phosphatase Non-receptor Type 1 (PTPN1), PTPN1 (gene 5770) (UniProt P18031); experiment: NVS_ENZ_hPTPN1: NovaScreen (NVS) Enzymatic Assay for human Protein Tyrosine Phosphatase Non-receptor Type 1 (PTPN1) (AID 2283201)
# Summary of the method: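 Cell-free fluorogenic-substrate activity assay on recombinant enzyme, read 1.33 h after dosing by fluorescence and electrophoretic mobility shift; loss of signal vs DMSO baseline. Primary screen in duplicate at 25 uM, hits then run in concentration-response up to 50 uM.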
# [15] = biological target: human Phosphodiesterase 4A1 (PDE4A1), PDE4A (gene 5141) (UniProt P27815); experiment: NVS_ENZ_hPDE4A1: NovaScreen (NVS) Enzymatic Assay for human Phosphodiesterase 4A1 (PDE4A1) (AID 2283191)
# Summary of the method: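 Cell-free recombinant human PDE4A1 with fluorescent substrate; product separated by electrophoretic mobility shift, 1 h. Screened at 25 uM, then up to 50 uM in concentration-response; loss of signal fitted against DMSO.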
# [16] = biological target: human Protein Phosphatase, Mg2+/Mn2+ Dependent 1A (PPM1A), PPM1A (gene 5494) (UniProt P35813); experiment: NVS_ENZ_hPPM1A: NovaScreen (NVS) Enzymatic Assay for human Protein Phosphatase, Mg2+/Mn2+ Dependent 1A (PPM1A) (AID 2283198)
# Summary of the method: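 Cell-free recombinant PPM1A phosphatase assay with fluorescent substrate, read 1 h after dosing by electrophoretic mobility shift. Chemicals screened in duplicate at 25 uM, then in concentration-response up to 50 uM; loss of activity versus DMSO.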
# [17] = biological target: Collagenase 3 (Homo sapiens) (UniProt P45452); experiment: NVS_ENZ_hMMP13: NovaScreen (NVS) Enzymatic Assay for human Matrix Metalloproteinase-13 (MMP13) (AID 2283182)
# Summary of the method: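 Recombinant MMP13 cleaving fluorescent substrate, cell-free, measured 1 h after dosing. Primary duplicate screen at 25 uM; actives tested in concentration-response up to 50 uM; loss of signal relative to DMSO.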
# [18] = biological target: human NIMA (Never In Mitosis Gene A)-Related Kinase 2 (NEK2), NEK2 (gene 4751) (UniProt P51955); experiment: NVS_ENZ_hNEK2: NovaScreen (NVS) Enzymatic Assay for human NIMA (Never In Mitosis Gene A)-Related Kinase 2 (NEK2) (AID 2283188)
# Summary of the method: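 Cell-free NEK2 enzyme activity after 1 h exposure, read by fluorescence with electrophoretic mobility shift separating substrate and product. Primary screen in duplicate at 25 uM; actives then run as concentration series. Loss of signal versus DMSO scored.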
# [19] = biological target: cAMP-dependent protein kinase catalytic subunit alpha (Homo sapiens) (UniProt P17612); experiment: NVS_ENZ_hPKA: NovaScreen (NVS) Enzymatic Assay for human Protein Kinase A (PKA) (AID 2283192)
# Summary of the method: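 Recombinant human PKA with specific fluorescent substrate, product separated by electrophoretic mobility shift, read 1 h after dosing. Primary screen at 25 uM in duplicate; actives then run in concentration-response up to 50 uM, activity relative to DMSO.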
smiles,measurement,setting,value
[N-]=[N+]=[N-],outcome,[1],inactive
O=[N+]([O-])c1ccccc1,outcome,[2],inactive
O=c1ssc(Cl)c1Cl,outcome,[3],inactive
O=[N+]([O-])c1cc(Cl)ccc1Cl,outcome,[4],inactive
Cc1ccc(O)cc1C,AC50,[5],4.79 µM (active)
Cc1c([N+](=O)[O-])cc2c(c1[N+](=O)[O-])C(C)(C)CC2(C)C,AC50,[6],7.49 µM (active)
c1nc[nH]n1,outcome,[7],inactive
Cc1ccc2c(c1N)C(=O)c1ccccc1C2=O,AC50,[4],5.53 µM (active)
same,outcome,[8],inactive
Cc1cc(C)c(C(=O)P(=O)(c2ccccc2)c2ccccc2)c(C)c1,AC50,[4],0.687 µM (active)
CC(C)(C)OOC(C)(C)C,outcome,[9],inactive
same,outcome,[10],inactive
same,outcome,[11],inactive
same,outcome,PPP2CA (gene 5515),inactive
same,outcome,[12],inactive
same,outcome,[3],inactive
CC1(C)CN=C(NN=C(/C=C/c2ccc(C(F)(F)F)cc2)/C=C/c2ccc(C(F)(F)F)cc2)NC1,AC50,[8],14.1 µM (active)
same,AC50,[3],13.4 µM (active)
CCOP(=S)(OCC)SCSCC,outcome,[13],inactive
same,outcome,[7],inactive
CC(C)(C)c1ccc(O)cc1,outcome,[12],inactive
CCCCN(CCCC)N=O,outcome,[13],inactive
same,outcome,[8],inactive
CCCCC(CC)COP(=O)(Oc1ccccc1)Oc1ccccc1 (configuration not stated),AC50,[6],2.08 µM (active)
ClC1=C(Cl)C2(Cl)C3C(Cl)C(Cl)CC3C1(Cl)C2(Cl)Cl (configuration not stated),outcome,[8],inactive
same,outcome,[14],inactive
CSC(C)(C)C=NO,outcome,[13],inactive
same,AC50,[7],7.52 µM (active)
same,outcome,[15],inactive
same,outcome,[8],inactive
O=C(O)C(Cl)Cl,outcome,[16],inactive
CCCN(CCC)c1c([N+](=O)[O-])cc(C(C)C)cc1[N+](=O)[O-],AC50,[5],8.62 µM (active)
ClC(Cl)(Cl)c1ccccc1,outcome,PPP2CA (gene 5515),inactive
Nc1cc2c3c(c1)C(c1ccccc1)=N[C@@H](NC(=O)c1cccnc1)C(=O)N3CC2,outcome,[9],inactive
same,AC50,[1],17.9 µM (active)
CC(Cl)CN(C)C (configuration not stated),outcome,[4],inactive
O=P(OCC(Br)CBr)(OCC(Br)CBr)OCC(Br)CBr (configuration not stated),AC50,[6],4.32 µM (active)
N#C/C=C/c1ccccc1,outcome,[4],inactive
CCN(CC)c1ccccc1,outcome,[17],inactive
COP(=O)(O)OC,AC50,[6],9.97 µM (active)
CCOc1ccc(C(C)(C)COCc2cccc(Oc3ccccc3)c2)cc1,outcome,[13],inactive
same,AC50,[7],36 µM (active)
same,outcome,[18],inactive
same,outcome,[19],inactive
same,outcome,[16],inactive
Nc1ccc(Cl)cc1,outcome,[6],inactive
CC(Cc1ccc(OCC(=O)O)cc1)NCC(O)c1csc(C(F)(F)F)n1 (configuration not stated),outcome,[17],inactive
same,AC50,[7],2.3 µM (active)
same,outcome,[6],inactive
CCC1(c2ccccc2)C(=O)N=C(O)NC1=O (configuration not stated),AC50,[7],15.4 µM (active)
same,outcome,[6],inactive
CCOC(=O)c1ccccc1C(=O)OCC,outcome,[12],inactive
